Measurements taken from PubChem BioAssay AID588345 (Broad Institute, 2011).
In all, about 1,300 compounds went through this assay and about 850 (65%) were called active. About 1% were inconclusive and are not listed. The rule behind the calls is not given here. So high a share suggests a set chosen from earlier hits. These entries were drawn from the full list. Measured potencies and affinities stand elsewhere.

What follows are compounds tested against Dual specificity tyrosine-phosphorylation-regulated kinase 1A (Rattus norvegicus) (UniProt Q63470) (assay: rat Dyrk1A kinase inhibitors, dose response, biochemical, cherry-pick, plate reader, 2124-01 (AID 588345)). Conditions: Dyrk1A kinase biochemical assay; series mostly up to 12 µM; activity change, negative = inhibition: at the top concentration.

Activity change, negative = inhibition, inactive:
Cc1c(O)ccc2c(CN(C)Cc3ccccc3)cc(=O)oc12 -3.59%, Cc1cccc(C)c1OCCOC(=O)c1n[nH]c2ccccc12 -3.83%, CCOCCOc1nc2c(c(=O)n(C)c(=O)n2C)n1Cc1ccc(C)cc1 2.83%, Cc1ccc(-c2csc3ncnc(SCC(=O)O)c23)cc1 0.983%, O=C(O)CSc1ncnc2scc(-c3ccccc3)c12 -3.73%, O=C1C(Cl)=C(N2CCC(C(=O)O)CC2)C(=O)c2ccccc21 -22.7%, COc1ccc(-c2nc(N)ncc2-c2ccccc2OC)c(O)c1 -5.21%, CCc1cc(-c2[nH]ncc2-c2ccc3c(c2)OCO3)c(O)cc1O 11.2%, CCCCCCCCN1[C@@H](CC(=O)OC)c2cc(C(F)(F)F)ccc2S1(=O)=O 3.68%, C/C(=N/NC(=O)c1ccc(Br)s1)c1cccnc1 6.46%, CCc1ccc(C(=O)Nc2cccc(-c3nn[nH]n3)c2)s1 15.5%, Cc1cccc(NC(=S)NNC(=O)c2csc3c2CCC(C)C3)c1 (stereo unspecified) -6.56%, O=C(Nc1cccc(-c2nn[nH]n2)c1)c1csc2c1CCCC2 -16.6%, C/C(=C/c1oc2ccc(O)cc2c1[N+](=O)[O-])N(C)C -2.65%, CCC(C)[C@H]1CNCCN1CCc1cccc2ccccc12 (stereo partly specified) 8.99%, Cc1cccc(NC(=O)C2NC(=O)CC2c2ccccc2)c1C (stereo unspecified) -8.69%, COc1ccc(-n2nc(C)cc2Nc2ccccc2C(=O)O)cc1 1.42%, CCOC(=O)c1nnc(-c2ccc(C)cc2)nc1Sc1ccc(Cl)cc1 7.04%, O=C(O)c1[nH]c2ccc([N+](=O)[O-])cc2c1-c1ccccc1 6.17%, COCCNc1cc(C)nc2c(-c3ccccc3OC)c(C)nn12 8.67%, CC(=O)Nc1cccc(C(=O)OCC(=O)c2ccc3c(c2)OCO3)c1 -6.5%, Cc1c(Br)c(=O)oc2c(Br)c(O)ccc12 -38%, Oc1ccc(-c2csc(Nc3cccnc3)n2)cc1 -2.93%, Clc1cccc(Cc2nn[nH]n2)c1 -1.14%, CCOCCCNC(=O)/C(C#N)=C/c1cc(Br)c(O)c(Br)c1 17.4%, N#Cc1c(N)nc2c3c(sc(=N)c2c1N)NC(=O)CC3c1c(F)cccc1Cl (stereo unspecified) 9.16%, COc1ccc2c(C#CCCO)c(-c3ccc(S(C)(=O)=O)cc3)sc2c1 -10.2%, O=C(CSc1nc(-c2ccco2)cc(C(F)(F)F)n1)NCCCn1ccnc1 13.6%, Nc1ccc(-c2ccc(C(=O)O)s2)cn1 3.99%, CSc1nc(SCC(N)=O)c2c3c(sc2n1)CN(C)CC3 10.6%, COc1ccc(C(=O)N(Cc2nc(-c3ccc(C)cc3)no2)C(C)C)cc1OC 18.9%, CCc1n[nH]c(=S)n1/N=C/c1c[nH]c2ccc(Br)cc12 -4.88%, COc1cccc(-c2nnc3sc(C4CCCCC4)nn23)c1 14.7%, O=c1nc2n(c3sc4c(c13)CCCC4)C(CBr)CS2 (stereo unspecified) -2.76%, Oc1cc(-c2ccncc2)cc2cccnc12 0.251%, Cc1ccccc1C(=O)NNC(=O)CCCCC(=O)NNC(=O)c1ccccc1C 11%, O=c1cc(-c2ccccc2)c2c(O)cc(O)cc2o1 7.51%, Cc1ccc(-c2cc(O)cc3sc(=O)oc23)cc1C 13.1%, CC(=O)Nc1nc(-c2ccc3c(c2)OCO3)cs1 10.1%, O=C1C=C(c2ccc3c(c2)OCO3)CCC1 -3.2%, CCCN1CCN(c2ncnc3scc(C4COc5ccccc5O4)c23)CC1 (stereo unspecified) 11.1%
